# Experimental data published in PMC7862700, “An all-to-all approach to the identification of sequence-specific readers for epigenetic DNA modifications on cytosine”.
# Assays:
# Test in all cases: DAPPL (digital affinity profiling via proximity ligation, sequencing); 10 mM Tris-HCl pH 7.5, 50 mM NaCl, 1 mM DTT, 4% glycerol, room temperature, 30 min; GST-TFs on glutathione beads, 16-mer random dsDNA library, 0.1% formaldehyde crosslink after washing; high values mean tight binding
# Conditions in all cases: protein: recombinant; tags: N-terminal GST; dsDNA, one strand shown
# FLI1 = molecular target: T1, FLI1 (Homo sapiens, UniProt Q01543 1-452)
# T1 sequence: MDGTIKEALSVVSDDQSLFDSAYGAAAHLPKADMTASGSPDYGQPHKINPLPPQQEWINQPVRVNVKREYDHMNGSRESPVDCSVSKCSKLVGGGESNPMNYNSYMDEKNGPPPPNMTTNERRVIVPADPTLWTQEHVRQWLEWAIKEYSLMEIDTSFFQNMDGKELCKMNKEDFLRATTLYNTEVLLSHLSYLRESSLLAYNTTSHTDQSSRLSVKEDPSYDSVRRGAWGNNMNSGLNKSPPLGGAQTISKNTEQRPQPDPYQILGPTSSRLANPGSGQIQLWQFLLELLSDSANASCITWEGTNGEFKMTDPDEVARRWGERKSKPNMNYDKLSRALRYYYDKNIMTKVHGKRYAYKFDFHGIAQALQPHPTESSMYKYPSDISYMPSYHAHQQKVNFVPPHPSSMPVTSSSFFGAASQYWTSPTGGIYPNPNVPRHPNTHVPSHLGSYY
# In short: (§1)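 Pools of DNA-barcoded human transcription factors, expressed in yeast as GST fusions on glutathione beads and combined with a tag-only sample, were incubated with 200 nmole of a 16-mer random double-stranded DNA library. Incubation took 30 min at room temperature in Tris/NaCl/DTT/glycerol buffer and was followed by washing, 0.1% formaldehyde crosslinking, proximity ligation (BsaI/T4 ligase, 1 h, 37 °C), PCR amplification and sequencing on an Illumina NextSeq500. Binding signal is the ratio of a hexamer's read frequency for a factor to its frequency for the tag-only sample.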
# ELK1 = molecular target: T2, ELK1 (Homo sapiens, UniProt P19419 1-428)
# T2 sequence: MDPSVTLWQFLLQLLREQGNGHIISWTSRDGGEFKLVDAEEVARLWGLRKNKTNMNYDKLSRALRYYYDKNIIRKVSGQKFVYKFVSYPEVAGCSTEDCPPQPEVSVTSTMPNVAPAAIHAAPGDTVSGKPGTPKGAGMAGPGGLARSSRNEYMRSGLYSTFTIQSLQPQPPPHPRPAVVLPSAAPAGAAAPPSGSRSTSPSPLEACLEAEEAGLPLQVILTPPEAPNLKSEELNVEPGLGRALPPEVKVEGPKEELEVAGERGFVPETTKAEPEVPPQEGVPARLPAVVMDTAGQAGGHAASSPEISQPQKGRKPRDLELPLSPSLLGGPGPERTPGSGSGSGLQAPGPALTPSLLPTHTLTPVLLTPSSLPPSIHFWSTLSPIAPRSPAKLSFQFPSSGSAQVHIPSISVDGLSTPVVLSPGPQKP
# In short: as §1
# GABPA = molecular target: T3, GABPA (Homo sapiens, UniProt Q06546 1-454)
# T3 sequence: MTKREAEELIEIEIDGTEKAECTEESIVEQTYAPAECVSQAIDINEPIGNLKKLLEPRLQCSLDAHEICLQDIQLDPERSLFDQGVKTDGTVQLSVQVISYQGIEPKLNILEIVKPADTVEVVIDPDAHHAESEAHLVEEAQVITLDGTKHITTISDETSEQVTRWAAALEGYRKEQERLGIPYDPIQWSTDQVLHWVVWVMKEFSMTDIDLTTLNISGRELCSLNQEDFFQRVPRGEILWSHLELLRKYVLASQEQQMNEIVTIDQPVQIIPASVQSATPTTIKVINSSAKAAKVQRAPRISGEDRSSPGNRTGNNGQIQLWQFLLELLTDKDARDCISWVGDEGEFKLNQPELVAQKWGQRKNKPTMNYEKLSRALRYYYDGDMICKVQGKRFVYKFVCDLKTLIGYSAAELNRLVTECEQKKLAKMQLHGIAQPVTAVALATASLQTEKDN
# In short: as §1
# ERG = molecular target: T4, ERG (Homo sapiens, UniProt P11308 1-479)
# T4 sequence: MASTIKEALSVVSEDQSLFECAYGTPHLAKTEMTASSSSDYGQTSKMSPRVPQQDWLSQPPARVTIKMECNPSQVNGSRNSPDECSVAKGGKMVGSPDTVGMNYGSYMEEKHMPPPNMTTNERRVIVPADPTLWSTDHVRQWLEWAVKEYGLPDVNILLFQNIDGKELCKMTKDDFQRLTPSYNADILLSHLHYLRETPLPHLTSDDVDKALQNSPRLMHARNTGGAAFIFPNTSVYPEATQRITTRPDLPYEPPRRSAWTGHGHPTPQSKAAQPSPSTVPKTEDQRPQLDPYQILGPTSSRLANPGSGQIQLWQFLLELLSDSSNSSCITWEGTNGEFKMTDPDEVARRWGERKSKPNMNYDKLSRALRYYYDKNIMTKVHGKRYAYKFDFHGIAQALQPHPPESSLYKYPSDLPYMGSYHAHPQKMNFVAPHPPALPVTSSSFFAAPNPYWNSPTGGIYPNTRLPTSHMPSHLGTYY
# In short: as §1
# ELF1 = ELF1 (Homo sapiens, UniProt P32519 1-619)
# Chain of ELF1 (P32519 whole entry): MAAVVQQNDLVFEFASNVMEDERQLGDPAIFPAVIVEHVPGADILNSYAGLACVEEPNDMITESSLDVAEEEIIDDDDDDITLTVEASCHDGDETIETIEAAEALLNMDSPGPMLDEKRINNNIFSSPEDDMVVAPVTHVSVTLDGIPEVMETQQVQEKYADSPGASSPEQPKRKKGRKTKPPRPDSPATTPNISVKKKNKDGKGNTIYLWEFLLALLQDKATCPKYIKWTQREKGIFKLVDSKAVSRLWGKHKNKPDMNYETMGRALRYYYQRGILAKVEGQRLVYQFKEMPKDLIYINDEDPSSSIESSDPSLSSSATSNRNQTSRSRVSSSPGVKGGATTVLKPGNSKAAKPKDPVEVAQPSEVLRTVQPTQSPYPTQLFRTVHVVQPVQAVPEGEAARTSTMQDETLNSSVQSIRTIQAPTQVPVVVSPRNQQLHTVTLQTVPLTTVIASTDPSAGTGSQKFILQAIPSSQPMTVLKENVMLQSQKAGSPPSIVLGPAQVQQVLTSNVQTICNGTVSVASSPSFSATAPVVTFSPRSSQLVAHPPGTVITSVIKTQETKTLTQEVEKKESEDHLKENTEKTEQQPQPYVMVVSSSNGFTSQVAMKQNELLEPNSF
# In short: as §1
# EHF = molecular target: T5, EHF (Homo sapiens, UniProt Q9NZC4 1-300)
# T5 sequence: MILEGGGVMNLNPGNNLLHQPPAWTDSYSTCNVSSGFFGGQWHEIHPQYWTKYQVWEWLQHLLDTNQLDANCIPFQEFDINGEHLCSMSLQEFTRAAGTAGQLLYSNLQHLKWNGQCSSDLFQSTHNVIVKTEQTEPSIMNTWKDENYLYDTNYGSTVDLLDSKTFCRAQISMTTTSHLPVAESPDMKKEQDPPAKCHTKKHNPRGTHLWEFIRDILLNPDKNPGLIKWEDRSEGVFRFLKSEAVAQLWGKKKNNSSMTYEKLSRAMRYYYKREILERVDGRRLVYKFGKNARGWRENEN
# In short: as §1
# SPI1 = SPI1 (Homo sapiens, UniProt P17947 1-270)
# In short: as §1
# SPIB = SPIB (Homo sapiens, UniProt Q01892 1-262)
# Chain of SPIB (Q01892 whole entry): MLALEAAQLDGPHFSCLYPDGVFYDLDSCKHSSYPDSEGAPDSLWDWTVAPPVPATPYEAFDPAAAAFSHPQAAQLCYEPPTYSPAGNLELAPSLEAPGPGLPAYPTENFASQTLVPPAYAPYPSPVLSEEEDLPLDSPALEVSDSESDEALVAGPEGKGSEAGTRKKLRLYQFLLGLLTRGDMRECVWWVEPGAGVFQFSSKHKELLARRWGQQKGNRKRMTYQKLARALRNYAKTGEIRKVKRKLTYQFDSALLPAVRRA
# In short: as §1
# ELK3 = molecular target: T6, ELK3 (Homo sapiens, UniProt P41970 1-407)
# T6 sequence: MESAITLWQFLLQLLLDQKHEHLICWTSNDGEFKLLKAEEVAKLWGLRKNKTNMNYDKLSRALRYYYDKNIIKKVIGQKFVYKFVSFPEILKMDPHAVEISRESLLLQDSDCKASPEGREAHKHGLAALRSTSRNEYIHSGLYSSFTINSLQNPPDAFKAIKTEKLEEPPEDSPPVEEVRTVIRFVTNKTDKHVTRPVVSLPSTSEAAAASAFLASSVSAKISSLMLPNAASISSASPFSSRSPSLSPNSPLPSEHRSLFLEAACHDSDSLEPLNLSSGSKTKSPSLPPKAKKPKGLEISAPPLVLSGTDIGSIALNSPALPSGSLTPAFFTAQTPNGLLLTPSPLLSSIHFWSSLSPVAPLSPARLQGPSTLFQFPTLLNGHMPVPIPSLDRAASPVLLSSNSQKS
# In short: as §1
sequence,measurement,setting,value
ATGCTA,binding signal,FLI1,"1.21 fold enrichment (6-mer frequency, TF over GST control)"
same,binding signal,ELK1,"1.2 fold enrichment (6-mer frequency, TF over GST control)"
same,binding signal,GABPA,"1.25 fold enrichment (6-mer frequency, TF over GST control)"
same,binding signal,ERG,"1.27 fold enrichment (6-mer frequency, TF over GST control)"
same,binding signal,ELF1,"1.23 fold enrichment (6-mer frequency, TF over GST control)"
same,binding signal,EHF,"1.28 fold enrichment (6-mer frequency, TF over GST control)"
same,binding signal,SPI1,"1.22 fold enrichment (6-mer frequency, TF over GST control)"
same,binding signal,SPIB,"1.21 fold enrichment (6-mer frequency, TF over GST control)"
same,binding signal,ELK3,"1.37 fold enrichment (6-mer frequency, TF over GST control)"
